Results as given in PubChem BioAssay AID2314 (National Center for Advancing Translational Sciences (NCATS), 2010).
In all, about 300,000 compounds went through this assay and about 37,000 (12%) were called active. No stated cut-off is given here; in the data, active means max response mostly above about 13% (no sharp cut-off); inactive means mostly below about 14%. Many of the other results were omitted from the sample, so actives are more common in it than they were.

Assay: Cycloheximide Counterscreen for Small Molecule Inhibitors of Shiga Toxin; further: read at 38.3 µM for the half of the compounds with a filed dose; 0% is about no effect
Conditions: cell reporter, cycloheximide protein synthesis inhibition counterscreen; stronger effect = higher value

Row | SMILES | max response
1 | Clc1ccc(-c2cc(C3CCNCC3)[nH]n2)c(Cl)c1 | 9.48% (inactive)
2 | CC(=O)Nc1ccc(NC(=O)C(C)OC(=O)c2ccccc2C(=O)c2ccc(Cl)c([N+](=O)[O-])c2)cc1 (centres undefined) | 8.13% (inactive)
3 | C=CCSC(CC)(CC)C(N)=O | -2.64% (inactive)
4 | Fc1ccccc1CNC(=S)Nc1ccc(Cl)cc1 | 6.56% (inactive)
5 | CCOC(=O)/C(C#N)=C/c1ccc(N2CCCCC2)cc1 | 40.9% (active)
6 | COc1ccc(Cc2nnc(NC(=O)Cc3cccs3)s2)cc1 | 12.7% (inactive)
7 | CCOc1ccc(OCc2ccc(C(=O)N(C)c3ccccc3)o2)cc1 | 2.57% (inactive)
8 | CC(NC(=S)NC1CCCCC1)C(c1ccccc1)N1CCOCC1 (centres undefined) | 0.505% (inactive)
9 | Fc1cccc(Cl)c1CSc1ccc(-c2ccco2)nn1 | 39% (active)
10 | CC1Cc2ccccc2N1C(=O)CSc1nc2ccccc2o1 (centres undefined) | 42.4% (active)
11 | CC1CCC(NS(=O)(=O)c2ccc3c(c2)CC(=O)N3)CC1 (centres undefined) | 8.83% (inactive)
12 | CC(=O)OCCN(CCCn1c(-c2ccncc2)nc2ccccc21)c1nc(-c2ccc(C)cc2)cs1 | -0.764% (inactive)
13 | C=CCc1cccc(/C=N/NC(=O)COc2ccc(-n3cnnn3)cc2)c1O | 7.64% (inactive)
14 | COc1cc(/C=N\Nc2nc(-c3cccs3)c(NC(C)=O)s2)ccc1O | 17.1% (active)
15 | Cc1cccc(C(=O)NC(=S)N(C)C2CCCCC2)c1 | 61% (active)
16 | CNC(=O)c1cccc2nc3ccccc3nc12 | 1.67% (inactive)
17 | COCCNC(=O)c1ccc2c(c1)ncn2-c1ccc(C)c(Cl)c1 | -2.44% (inactive)
18 | Nc1nnc(SCn2nnc3ccccc3c2=O)s1 | 13.9% (inactive)
19 | C=C1CCN(C(CC(C)C)C(=O)NCc2cc(OC)c(OC)c(OC)c2)S(=O)(=O)c2ccccc21 (centres undefined) | -2.25% (inactive)
20 | Cc1nc2ccccc2c(=O)n1NC(=O)c1ccccc1 | -1.37% (inactive)
21 | O=C(Cc1c[nH]c2ccccc12)N/N=C/c1cccc(F)c1 | 11.5% (inactive)
22 | O=C(NCc1ccco1)c1ccc(Cn2c(=O)c3sccc3n(Cc3ccc(F)cc3)c2=O)cc1 | 0.924% (inactive)
23 | CN(CC(=O)Nc1cccc(F)c1)CC(=O)Nc1cccc([N+](=O)[O-])c1 | 13.6% (inactive)
24 | CON(C)S(=O)(=O)c1ccc2c(c1)NC(=O)C1CCCN21 (centres undefined) | -1.81% (inactive)
25 | C=CCNC(=S)NNC(=O)COc1c(Cl)cc(Cl)cc1Cl | -3.49% (inactive)

Row | SMILES | max response
26 | O=C(c1ccccc1F)N1CCN(S(=O)(=O)c2ccc(Br)cc2)CC1 | -10.6% (inactive)
27 | CC(C)CC(O)C1CCN(C(=O)CCc2nnc(-c3ccc4c(c3)OCO4)o2)CC1 (centres undefined) | 13.8% (inactive)
28 | CCNS(=O)(=O)c1ccc(NC(=O)Nc2cccc(OC)c2)cc1 | 10.4% (inactive)
29 | CN1C(=O)c2cccc3c(N)ccc(c23)C1=O | -4.64% (inactive)
30 | O=[N+]([O-])c1cccc(C2=NCCS2)c1 | 7.65% (inactive)
31 | COc1ccc(C2CC(c3ccc([N+](=O)[O-])cc3)=NN2C(C)=O)cc1 (centres undefined) | 24.5% (active)
32 | COc1ccc(C(=O)C2CCCN(Cc3cccn3-c3ccccn3)C2)c(C)c1 (centres undefined) | -2.02% (inactive)
33 | CCc1ccc(NC(=O)N[C@H](C(=O)O)C(C)CC)cc1 (some centres undefined) | 9.38% (inactive)
34 | O=c1ccc(-c2ccc(S(=O)(=O)Nc3ccccc3)o2)n[nH]1 | -12.6% (inactive)
35 | COC(=O)CC(=O)N1CCN(c2ccc(Cl)c(Cl)c2)CC1 | 0.736% (inactive)
36 | OCCC1CN(Cc2ccc(Oc3ncccn3)cc2)CCN1CCc1ccccc1 (centres undefined) | 14.5% (active)
37 | COc1cccc(OCC(=O)NNC(=O)c2cnccn2)c1 | -1.98% (inactive)
38 | CCn1cc(CCC(=O)NCc2ccc(F)cc2)c2ccccc21 | 5.51% (inactive)
39 | O=C(NC(=S)N1CCN(Cc2ccccc2)CC1)c1ccccc1 | 10.6% (inactive)
40 | CC(=O)N1CCN(CC(=O)Nc2ccc(SC(F)F)cc2)CC1 | -7.31% (inactive)
41 | Cc1cccc(C(=O)NNC(=O)c2cccc([N+](=O)[O-])c2)c1 | 0.787% (inactive)
42 | CC(C)(C)C1CCC(C(=O)Nc2cccnc2)CC1 (centres undefined) | -2.39% (inactive)
43 | Cc1cc(C(=O)COC(=O)c2cccs2)c(C)n1-c1c(C)n(C)n(-c2ccccc2)c1=O | 16.4% (inactive)
44 | COc1cccc(NC(=O)Cc2ccc(C)cc2)c1 | 27.5% (active)
45 | CN(Cc1ccccc1)C(=O)C1CCCN(c2ncnc3c2nc2n3CCCCC2)C1 (centres undefined) | -3.17% (inactive)
46 | CCOc1ccc2nc(/N=C/c3nc(-c4ccccc4)oc3O)sc2c1 | -1.31% (inactive)
47 | Cc1ccc(S(=O)(=O)C2(S(=O)(=O)c3ccc(C)cc3)CCCC2)cc1 | -2.93% (inactive)
48 | COc1cccc(S(=O)(=O)NCc2ccc(C(=O)NCc3ccccn3)cc2)c1 | 1.45% (inactive)
49 | O=C(N/N=C/c1ccc(Cl)c(Cl)c1)c1ccc2nc[nH]c2c1 | 16.3% (active)
50 | OC(c1nc2ccc(F)cc2[nH]1)C(O)c1nc2ccc(F)cc2[nH]1 (centres undefined) | -0.936% (inactive)

Row | SMILES | max response
51 | COc1cccc(C(=O)NNC(=O)c2ccccc2Br)c1 | -3.22% (inactive)
52 | c1ccc(CSc2nnc(-c3ccco3)n2Cc2ccccc2)cc1 | 27.8% (active)
53 | Cc1c(CC(=O)NCCCCCC(=O)O)c(=O)oc2cc3occ(-c4ccccc4)c3cc12 | -1.63% (inactive)
54 | Cc1c(-c2ccccc2)n[nH]c1C(=O)N=Nc1c(O)[nH]c2ccccc12 | 8.32% (inactive)
55 | COc1cccc(NC(=O)CN(C)C(=O)c2ccccc2CCc2ccccc2)c1 | -2.98% (inactive)
56 | CCOc1ccc(C(=O)Nc2ccc(S(=O)(=O)Nc3cc(C)on3)cc2)cc1 | -5.61% (inactive)
57 | O=C(N/N=C/c1sc(N2CCCCC2)nc1-c1cccs1)c1cccnc1 | 20.6% (active)
58 | O=C(Nc1ccc(Br)cc1)c1cccc(NC(=O)C2C3CC4OC(=O)C2C4C3)c1 (centres undefined) | 14% (inactive)
59 | Cc1ccccc1C(=O)N1CCC(C(=O)Nc2ccc(S(=O)(=O)N(C)C(C)C)cc2)CC1 | 4.98% (inactive)
60 | COC(=O)c1ccc(Sc2ccc(F)cc2)c(N)c1 | 24.1% (active)
61 | N#CC(C#N)=Cc1cc(O)c(O)c([N+](=O)[O-])c1 | 37% (active)
62 | COC(=O)c1ccc(NC(=S)Nc2cccc(C)n2)cc1 | 10.2% (inactive)
63 | COc1cnc(-c2ccccn2)nc1Oc1ccc(C(C)(C)C)cc1 | 4.47% (inactive)
64 | COc1ccc(N(CC(=O)N2CCOCC2)S(=O)(=O)c2ccccc2)cc1Cl | -0.709% (inactive)
65 | CC(C)CN(CC(C)C)CC(O)CN(c1ccccc1)S(=O)(=O)c1ccccc1[N+](=O)[O-] (centres undefined) | 3.27% (inactive)
66 | O=[N+]([O-])c1cc([N+](=O)[O-])c(Oc2cc(F)cc(F)c2F)cc1NN1CCCCC1 | 0.495% (inactive)
67 | CNC(=O)c1[nH]cnc1C(=O)N[C@@H](CC(C)C)C(=O)OC(C)(C)C | -1.12% (inactive)
68 | COc1ccc(CCNC(=O)C2CC3Cn4c(nc5cc(C)c(C)cc54)C3N2C)cc1 (centres undefined) | -2.66% (inactive)
69 | CCC(=O)Nc1ccc2nc(C)n(Cc3ccccc3Cl)c(=O)c2c1 | -0.377% (inactive)
70 | Cc1ccc(OCc2n[nH]c(=S)n2-c2ccc(C)cc2)cc1 | -1.5% (inactive)
71 | CCn1nnnc1SCC(=O)c1ccc(C)cc1C | 56.3% (active)
72 | COc1ccc(C2=Nc3cc(C)ccc3OC2)cc1 | 33.1% (active)
73 | Cc1cccc(N2CCN(C(=O)c3cccc(S(=O)(=O)N4CCc5ccccc5C4)c3)CC2C)c1 (centres undefined) | 1.1% (inactive)
74 | Cc1oc2c(C)c3oc(=O)c(CC(=O)N[C@@H](CC(C)C)C(=O)N[C@@H](Cc4ccccc4)C(=O)O)c(C)c3cc2c1C | -3.89% (inactive)
75 | COc1cc(/C=N/N2CCN(c3ccccc3)CC2)ccc1OC(C)=O | 15.1% (inactive)

Row | SMILES | max response
76 | CCOC(=O)Cc1ncccc1C(=O)Nc1ccc(OC)cc1 | -1.69% (inactive)
77 | CC(=O)N/C(=C/c1ccc(OC(F)F)cc1)C(=O)O | 1.24% (inactive)
78 | CCCCCOc1ccc(/C=C/C(=O)NCCc2nc3ccccc3[nH]2)cc1OC | 1.2% (inactive)
79 | Cc1nc2c(C(=O)NCc3cccs3)cnn2c(C)c1Cc1ccc(F)cc1 | 0.665% (inactive)
80 | COCCOC(=O)c1sc(=S)n(CCOC)c1N | -1.77% (inactive)
81 | O=C(Nc1ccnn1C1CCN(C/C=C/c2ccc(F)cc2)CC1)C1CCCC1 | -1.88% (inactive)
82 | O=S(=O)(c1cccc(-c2cn3ccccc3n2)c1)N1CCCC1 | 13.9% (inactive)
83 | CC(=O)NS(=O)(=O)c1ccc(NC(=O)C2C3C=CC(C3)C2C(=O)O)cc1 (centres undefined) | -2.43% (inactive)
84 | COC(=O)c1cc(-c2cccs2)nc2ccccc12 | -2.85% (inactive)
85 | Cc1ccc(OCCCC(=O)N2CCOCC2)c(C)c1 | 51.4% (active)
86 | CNC(=O)/C(=C\C=C\c1ccccc1)NC(=O)c1ccc([N+](=O)[O-])cc1 | -1.68% (inactive)
87 | Cc1ccc(NC(=O)CSc2cccc3cccnc23)c(C)c1 | 21% (inactive)
88 | Cc1ccc(-n2[nH]c(C)c(/C=N/NC(=O)c3cccc([N+](=O)[O-])c3)c2=O)cc1C | 34.1% (active)
89 | CCOc1ccc(OCc2cccc(C(=O)N(CC)CC)c2)cc1 | 47.9% (active)
90 | COc1ccc(N2CCN(C(=O)[C@@H](NC(=O)c3cc(OC)cc(OC)c3)C(C)C)CC2)cc1 | -0.698% (inactive)
91 | COc1ccc2nc(Nc3nc(-c4cc5ccccc5oc4=O)cs3)sc2c1 | 13.6% (active)
92 | C=CCN(CC=C)C(=O)COC(=O)c1n[nH]c2ccccc12 | -0.5% (inactive)
93 | C/C(=N\N=C(N)N)c1ccc(Cl)cc1 | -3.34% (inactive)
94 | Cc1ccc(NS(=O)(=O)c2ccc(F)cc2)nc1 | -3.76% (inactive)
95 | N#CCC(=O)N/N=C/c1cn(Cc2ccc3ccccc3c2)c2ccccc12 | 1.05% (inactive)
96 | O=C(CNC1CCCCC1)NCC1(c2ccccc2)CCCC1 | -3.76% (inactive)
97 | O=C(Nc1ccc(S(=O)(=O)N2CCOCC2)cc1)c1ccc2ncsc2c1 | 43.1% (active)
98 | COc1ccccc1/C=C/C(=O)NC(=S)N1CCOCC1 | 47.7% (active)
99 | COc1cc(C(=O)N/C(=C\c2cn(C)c3ccccc23)C(=O)N2CCOCC2)cc(OC)c1OC | -5.05% (inactive)
